For 39 compounds, fold change permeability results are on record in PubChem BioAssay.

Structures are written as SMILES. Values without a mark were called inactive. Activity calls are given as the source filed them. Rule as the data show it: active = fold change permeability below about 0.7 or above about 1.3; inactive = in between.

A short description of this experiment: modulators of brain endothelial barrier permeability, primary screen, cell-based, FITC-avidin fluorescence, HTS (AID 1963498). Also: test concentration not given here. The following applies: actives lie on both sides.
`CCn1cc(C(=O)O)c(=O)c2cc3c(cc21)OCO3`: the fold change permeability was 1. As for `CC(=O)N[C@@H](Cc1c[nH]c2ccccc12)C(=O)OCc1cc(C(F)(F)F)cc(C(F)(F)F)c1`, the figure is 0.9.

For the compound `Cc1cccc(Nc2ccccc2C(=O)O)c1`, the fold change permeability was 0.9. As for `COCCOC(=O)C1=C(C)NC(C)=C(C(=O)OC(C)C)C1c1cccc([N+](=O)[O-])c1` (centres undefined), the figure is 0.7 (active); as for `O[Si](CCCN1CCCCC1)(c1ccc(F)cc1)C1CCCCC1` (centres undefined), 1.4 (active); as for `COCc1nc2c([nH]1)c(=O)n(C)c(=O)n2CC(C)C`, 0.8. With `CCCCCC(O)CCCC(=O)O` (centres undefined), the fold change permeability is 1. To `N[C@@H](CS(=O)O)C(=O)O` belongs 1. To `COc1cccc(NC(=O)/C=C/c2ccc(Cl)cc2)c1` belongs 1.1; to `CC1(C)CC=C(c2cnc3ccccc3c2)c2cc(C(=O)Nc3ccc(C(=O)O)cc3)ccc21`, 1.1. In the case of `Nc1nc2ccc(Cl)cc2c2nc(-c3ccco3)nn12`, the fold change permeability was 1.3 (active). With `CN1CCN(C2=Nc3ccccc3Oc3ccc(Cl)cc32)CC1`, the fold change permeability is 1.3 (active). As for `N[C@@H](Cc1c[nH]c2ccc(O)cc12)C(=O)O`, the figure is 1. To `C=CCN1CCc2cc(O)c(O)cc2C(c2ccccc2)C1` (centres undefined) belongs 0.7 (active); to `CC1CCN(CC[C@H]2CCCN2S(=O)(=O)c2cccc(O)c2)CC1`, 0.7 (active). To `Cc1nc2ccccn2c(=O)c1CCN1CCC(C(=O)c2ccc(F)cc2)CC1` belongs 1.1; to `c1cnc(N2CCN(Cc3ccc4c(c3)OCO4)CC2)nc1`, 1; to `CC#C[C@]1(O)CC[C@H]2[C@@H]3CCC4=CC(=O)CCC4=C3[C@@H](c3ccc(N(C)C)cc3)C[C@@]21C`, 0.8. With `CC(C[N+](C)(C)C)OC(N)=O` (centres undefined), the fold change permeability was 1.

For `Nc1ccc2c3c(cccc13)C(=O)NC2=O`, the fold change permeability was 2.8 (active). As for `CC(=O)Oc1cc(C(C)C)c(OCCN(C)C)cc1C`, the fold change permeability was 0.8. As for `CC(C)(O)[C@@H]1CC[C@](C)([C@H]2[C@@H](O)C[C@@]3(C)[C@@H]4C[C@H](O)[C@H]5C(C)(C)[C@@H](O)CC[C@@]56C[C@@]46CC[C@]23C)O1`, the figure is 1; as for `CN[C@H](CC(=O)O)C(=O)O`, 0.8. To `CNCCCC12CCC(c3ccccc31)c1ccccc12` belongs 0.9; to `CCN(CC)S(=O)(=O)Nc1cccc(-c2ccc3c(NC(=O)C4CC4)n[nH]c3c2)c1`, 1.6 (active); to `CCCCCCCCCCCC(=O)c1c(O)c(C(=O)CCCCCCCCCCC)c(O)c(C2CC(c3ccc(O)cc3)Oc3cc(O)ccc32)c1O` (centres undefined), 1.4 (active). Regarding `CC(C)(C)c1ccc(CN2CCN(C(c3ccccc3)c3ccc(Cl)cc3)CC2)cc1` (centres undefined), the fold change permeability was 1.6 (active).

For `CCC(=O)Nc1cccc(Oc2nc(Nc3ccc(N4CCN(C)CC4)cc3OC)ncc2Cl)c1`, the fold change permeability was 1.2. Take `c1cnc2c(c1)ccc1cccnc12`: the fold change permeability is 1.2. As to `NCC(O)C1CCCCCCC1` (centres undefined), the fold change permeability is 1.

For `CC[N+](CC)(CC)CC(=O)Nc1c(C)cccc1C`, the fold change permeability was 1.5 (active). To `NC(CCCP(=O)(O)O)C(=O)O` (centres undefined) belongs 0.9; to `COc1cc(N2CCN(C)CC2)ccc1Nc1nccc(-c2cn(C)c3cnccc23)n1`, 1.2. To `O=C(O)c1cc2cc(F)ccc2[nH]1` belongs 1.2. As for `Cc1scc2c1N(C(=O)CN1CCN(C)CC1)c1ccccc1NC2=O`, the figure is 0.8. Turning to `CN1CC(=O)NC1=NC(=O)Nc1cccc(Cl)c1`, the fold change permeability was 0.7 (active).

Regarding `CC1CNCCN1S(=O)(=O)c1cccc2cnccc12` (centres undefined), the fold change permeability is 1.1. As for `N[C@@H](CCCC(=O)O)C(=O)O`, the figure is 1.1; as for `NC(N)=NCc1cccc(I)c1`, 0.9.
